Screening data: PubChem BioAssay, National Center for Advancing Translational Sciences (NCATS)
HTT ATP protect – qHTS Multiplex Assay to Identify Dual Action Probes in a Cell Model of Huntington: Cytoprotection (ATP); hit rate 0.14% among 230,000; Potency, µM (series often up to 56.4 µM), without a hit: cytoprotection (ATP increase), actives largely listed as activators; PC12 HTT-Q103 induced, cytoprotection, ATP luminescence, 40 h; AID 1471, 2008; note: % of control where 0% means no effect; nearly all actives have a fitted effect of over 45% in size
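PC12 cells stably carrying ecdysone-inducible Htt exon 1 (Q103)–GFP were induced with 100 nM tebufenozide (final) alongside library compounds in a dose series. Cytoprotection was scored as retained ATP by ATPlite luminescence.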
HTT aggregate – qHTS Multiplex Assay to Identify Dual Action Probes in a Cell Model of Huntington: Aggregate Formation (GFP). PC12 HttQ103-GFP aggregates, Acumen cytometry, 40 h. Potency, µM (series often up to 46.1 µM), inactives show top-dose activity change, negative = inhibition, most hits filed as inhibitors. hit rate 1.1% among 220,000; note: % is set by controls: 0 for no effect and ±100 for the full control effect; nearly all actives have a fitted effect of over 60% in size
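PC12 cells with ecdysone-inducible HTT exon1 Q103-GFP, induced by 100 nM tebufenozide, given compounds in a concentration series. GFP aggregates (1–25 um, 6 SD above background) counted in lysates by laser-scanning cytometry, 488 nm excitation.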
KDM4E inh – qHTS Assay for Inhibitors of Human Jumonji Domain Containing 2E (JMJD2E). Lysine-specific demethylase 4E (Homo sapiens), B2RXH2. JMJD2E catalytic domain, FDH-coupled NADH fluorescence (FDH is formaldehyde dehydrogenase). Potency, µM (top dose mostly 57.1 µM), without a hit: at the top dose activity change, negative = inhibition, hits mostly inhibitors. hit rate 1.6% among 230,000. AID 2147, 2009; active = well fitted inhibition curve with a large enough effect, not every such curve was filed as active; inconclusive = small, poorly fitted or top-dose-only effect, or another doubt; inactive = no such curve, though single readings can be large or run the other way;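 note: 0% = wells with enzyme and -100% = buffer wells without enzyme; nearly all actives have a fitted effect of over 50% in size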
L3MBTL1 inh-1 – qHTS Assay for the Inhibitors of L3MBTL1. hit rate 0.66% among 230,000. AID 485360, 2010. Lethal(3)malignant brain tumor-like protein 1 (Homo sapiens), Q9Y468. Potency, µM (titrated, usually from 57.1 µM), inactives show at the top dose activity, negative = inhibition, hits mostly inhibitors. AlphaScreen L3MBTL1–H3K9me1 peptide binding; note: % is set by controls: 0 for no effect and ±100 for the full control effect; nearly all actives have a fitted effect of over 60% in size
Target sequence (Q9Y468 whole entry, looked up): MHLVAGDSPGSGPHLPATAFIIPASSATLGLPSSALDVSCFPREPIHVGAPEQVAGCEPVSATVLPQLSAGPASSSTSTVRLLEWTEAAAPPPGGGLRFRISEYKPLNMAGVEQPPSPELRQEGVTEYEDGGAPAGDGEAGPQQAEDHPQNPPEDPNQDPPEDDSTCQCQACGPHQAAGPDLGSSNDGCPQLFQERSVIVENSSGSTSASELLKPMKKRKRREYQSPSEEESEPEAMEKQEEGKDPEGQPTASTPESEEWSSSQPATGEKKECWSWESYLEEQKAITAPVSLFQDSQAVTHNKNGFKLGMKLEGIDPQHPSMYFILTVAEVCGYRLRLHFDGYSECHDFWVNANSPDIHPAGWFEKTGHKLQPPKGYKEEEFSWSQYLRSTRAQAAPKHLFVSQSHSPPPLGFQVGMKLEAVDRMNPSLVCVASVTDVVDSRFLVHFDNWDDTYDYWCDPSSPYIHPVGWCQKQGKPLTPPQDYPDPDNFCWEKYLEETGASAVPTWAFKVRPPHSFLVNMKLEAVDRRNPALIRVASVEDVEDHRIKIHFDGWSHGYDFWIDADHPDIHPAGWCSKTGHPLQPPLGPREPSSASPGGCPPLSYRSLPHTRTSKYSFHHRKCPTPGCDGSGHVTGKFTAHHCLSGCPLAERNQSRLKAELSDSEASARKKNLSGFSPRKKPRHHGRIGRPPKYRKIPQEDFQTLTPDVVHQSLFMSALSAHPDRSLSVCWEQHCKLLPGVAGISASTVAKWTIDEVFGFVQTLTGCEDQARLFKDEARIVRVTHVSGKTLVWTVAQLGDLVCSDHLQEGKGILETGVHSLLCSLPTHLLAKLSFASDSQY
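AlphaScreen assay: L3MBTL1 (50 nM final) was preincubated 30 min at room temperature with biotinylated H3(1-15)K9me1 peptide (75 nM final), then 30 min with library compounds; streptavidin donor and nickel chelate acceptor beads (10 ug/mL final) added, 30 min dark.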
L3MBTL1 inh-2 – qHTS Assay for the Inhibitors of L3MBTL1: Hit Validation; shares compounds with L3MBTL1 inh-1; L3MBTL1 methyl-lysine binding inhibition, biochemical qHTS; Potency, µM, usual class: inhibitors; hit rate 91% among 500; AID 540279, 2011; note: nearly all actives have a fitted effect of over 70% in size
AlphaScreen ctr2 – qHTS Assay for the Inhibitors of L3MBTL1: Hit Validationin AlphaScreen Counterscreen. AlphaScreen counterscreen, signal inhibition. 500 tested, under 10 active. Potency, µM (top dose mostly 57.1 µM), inactives show top-dose activity change, negative = inhibition, usual class: inhibitors. shares compounds with L3MBTL1 inh-1; note: 0% is about no effect
Starred values were filed as active, the others as inactive; ? = inconclusive; . = no result given; [ ] = dose if it differs, or a comment. Compounds with a hit are over-represented: about 1.8% of the library has one in this group of screens. Unless noted, calls come from the whole dose curve; as a rule, active = well fitted curve in the direction sought with a large enough effect; inconclusive = small, poorly fitted or top-dose-only effect, or another doubt; inactive = no such curve, though single readings can be large; an effect the other way counts as inactive or inconclusive. Potency is the fitted concentration of half-maximal effect.

SMILES | HTT ATP protect | HTT aggregate | KDM4E inh | L3MBTL1 inh-1 | L3MBTL1 inh-2 | AlphaScreen ctr2
COc1ccc2c(c1)O[C@@H](c1ccc3c(c1)OCO3)[C@H](OC(=O)Nc1ccc(OC(F)F)cc1)C2=O | -30% | . | -4% | . | . | .
O=C1S/C(=C\C=C\c2ccco2)C(=O)N1c1ccccc1 | 8%[10 µM] | ? | ? | ? | . | .
O=C(CSc1nnc(COc2ccccc2Cl)o1)NC(=O)NCc1ccco1 | 9%[10 µM] | 21%[9.22 µM] | -1% | 14µM* | 12* | -8%
COc1c(O)cc2c(c1O)C1OC(CO)C(O)[C@H](O)[C@H]1OC2=O (stereo partly drawn) | . | . | 7% | . | . | .
Cc1ccc(OCCN(C)C(=O)CC2C(=O)NCCN2CC(C)(C)C)cc1 (stereo not drawn) | -1%[10 µM] | 6%[9.22 µM] | ? | -8% | . | .
COc1ccc(N2Cc3cccc(C(=O)NC(C)CCc4ccco4)c3C2=O)cc1 (stereo not drawn) | 1% | ? | ? | 14µM* | 2.7* | 9%
CCn1c2ccccc2c2cc(CN3CCN(S(C)(=O)=O)CC3)ccc21 | -8%[10 µM] | 11% | ? | -2% | . | .
C=CCn1c(SCC(=O)c2ccc(O)c(O)c2)nnc1-c1ccc(OC)cc1 | . | . | . | 8.9µM* | 13* | 0%
CC(C)[C@H](NC(=O)OC(C)(C)C)[C@@H](O)CC(=O)C(C)(C)C | -10%[10 µM] | . | . | . | . | .
O=C(O)/C=C\C(=O)Nc1ccc(N2CCN(c3ccc(Cl)c(Cl)c3)CC2)cc1 | -13%[10 µM] | 21%[9.22 µM] | ? | 25µM* | 13* | ?
CSCCC(NS(=O)(=O)c1ccc(C)c(C(=O)O)c1)C(=O)O (stereo not drawn) | -28% | 23% | ? | 8.9µM* | ? | -5%
O=C(/C=C/c1ccco1)NC(=S)Nc1cccc([N+](=O)[O-])c1 | -17%[10 µM] | 7% | -5% | 35µM* | 24* | -1%
O=[N+]([O-])c1c(Nc2ccccc2)ccc2nonc12 | 19%[10 µM] | 8% | 0% | -8% | . | .
CC(=O)N1CC=CC1(CC(C)C)C(=O)NCC1CC1 (stereo not drawn) | -11% | . | -3% | . | . | .
O=C(Oc1c(CN2CCOCC2)cc(Cl)c2cccnc12)c1ccccc1Cl | -120% | ? | ? | 14µM* | 27* | -16%
CC(C)CNC(=O)c1cc(-c2ccco2)on1 | 7% | ? | -8% | 0% | . | .
COc1ccc2[nH]cc(CCNc3cc(-c4cccc(C#N)c4)ncn3)c2c1 | -42% | . | . | . | . | .
Cc1cc(C(=O)COC(=O)c2cc(Cl)c(O)c(Cl)c2)c(C)n1C | . | . | . | 28µM* | 4.7* | ?
O=c1cnnc(NCc2ccccc2)[nH]1 | -8% | -12% | -6% | . | . | .
COc1ccc(-n2cccc2/C=C2\C(=N)N3N=C(c4ccco4)SC3=NC2=O)cc1 | -3% | 8% | -25% | 16µM* | 2.7* | ?
CCCC[C@@H]1CN2[C@H](c3ccc(Br)cc3)[C@@H](C)CC[C@H]2C(=O)O1 | -9%[10 µM] | . | . | . | . | .
CSc1nc(N)nc(SCC(=O)Nc2ccc(Cl)cc2)c1C#N | -14% | 8% | ? | -1% | . | .
CC(=O)[C@H](CC(C)C)NC(=O)[C@@H](CC(C)C)NC(=O)[C@H](CC(C)C)NC(=O)OCc1ccccc1 | -124%[1.9 µM] | . | -1% | . | . | .
O=C(O)c1cc(Cl)c2c(c1)[C@@H]1C=CC[C@@H]1[C@H](c1ccc(S(=O)(=O)N3CCOCC3)cc1)N2 | . | 9% | -7% | 22µM* | 27* | ?
CCc1nc2sc3ccccc3c(=O)c2c(=O)n1Cc1ccco1 | -9%[10 µM] | 6% | 3% | 32µM* | 17* | 9%
SMILES | HTT ATP protect | HTT aggregate | KDM4E inh | L3MBTL1 inh-1 | L3MBTL1 inh-2 | AlphaScreen ctr2
Oc1c(C(Nc2cccc(C(F)(F)F)c2)c2ccncc2)ccc2cccnc12 (stereo not drawn) | -144% | ? | ? | 22µM* | 21* | -65%
Cc1ccc(-c2ccc(CCC(=O)O)n2CC(=O)O)cc1 | -11% | 18% | -8% | 22µM* | 5.3* | -4%
NC[C@](O)(CS(=O)(=O)O)c1ccc(Cl)cc1 | ? | . | 7% | . | . | .
N#C/C(=C\c1ccc(O)c(O)c1)C(=O)Nc1ccccc1 | -17% | . | 16µM* | -21% | . | .
N#Cc1ccc(CS(=O)(=O)c2nnnn2-c2ccccc2)cc1 | ? | . | -6% | . | . | .
CC1(C)CC(=O)C2=C(C1)Oc1ncn(Cc3ccco3)c(=N)c1C2c1ccccc1 (stereo not drawn) | 1% | -8% | 3% | -9% | . | .
COc1ccc(NC(=O)Cn2ncc(Cl)c(Cl)c2=O)cc1S(=O)(=O)N1CCOCC1 | 44%[10 µM] | ? | -17% | 14µM* | 12* | 23%
CC1=NOC(=O)/C1=C\c1ccc(-c2ccc(Cl)c(C(=O)O)c2)o1 | . | 16% | ? | 20µM* | 2.7* | -21%
O=C(Nc1cc2c(oc1=O)CCCC2=O)c1ccc(Cl)cc1 | -2% | 16% | -10% | 16µM* | 3.8* | 11%
COc1cc2c(cc1OC)CN(Cc1nc3ccsc3c(=O)[nH]1)CC2 | 23%[10 µM] | 4µM* | ? | 25µM* | 21* | -3%
Oc1c(N=Nc2ccc(F)cc2)ccc2ccccc12 | . | . | . | 7.9µM* | 1.1* | 0.75µM*
COc1cc(CNc2ccc(N3CCCC3)cc2)ccc1OCc1ccccc1F | -2%[10 µM] | 26% | -3% | ? | . | .
COc1ccc(NC(=O)CN(C)C(=O)c2cc3c(s2)CCC3)cc1 | . | . | . | 3.2µM* | 0.75* | 5%
O=C(Nc1ccc2nc(-c3ccco3)c(-c3ccco3)nc2c1)N1CCN(c2ccccn2)CC1 | 3%[10 µM] | -22% | 5% | 3.2µM* | 3* | -1%
COC(=O)N[C@@H](c1cccc(F)c1)[C@@H](C)[N+](=O)[O-] | -28% | . | 1% | . | . | .
N#C[C@@H](Cc1ccc(O)c(O)c1)C(=O)N1CCc2ccccc21 | -21%[1.9 µM] | . | . | . | . | .
N#CC1=C(N)OC2=C(CC/C2=C\c2ccc(F)cc2)C1c1ccc(F)cc1 (stereo not drawn) | -11%[1.9 µM] | 18% | ? | 10% | . | .
Cc1c(N2C(=O)c3ccc4c5c(ccc(c35)C2=O)CC4)c(=O)n(-c2ccccc2)n1C | 5%[10 µM] | 5% | ? | 13µM* | 6* | 1%
OC(CNC1Cc2ccccc2C1)COc1ccc(Cl)cc1 (stereo not drawn) | -1%[10 µM] | -10%[9.22 µM] | 5% | . | . | .
O=C1NC(=O)/C(=C\c2ccc(O)cc2O)S1 | -19%[10 µM] | -8% | 16µM* | 4µM* | 1.7* | ?
CC1=C2C(=CO[C@H](C)[C@H]2C)C(=O)C(C(=O)O)=C1O | 20% | . | -7% | . | . | .
C=CCc1cccc(/C=N/NC(=O)CCCNc2ccc(C)cc2)c1O | 27%[10 µM] | ? | ? | -12% | . | .
O=C(Nc1ccc(S(=O)(=O)Nc2ncccn2)cc1)c1ccc2ncsc2c1 | -7%[10 µM] | 7%[9.22 µM] | 3.2µM* | 20µM* | ? | -1%
COc1ccc(COC(=O)N/N=C2/C[C@@H](O)[C@@H](O)[C@@H]3[C@@H]4C(=O)N(C5CCCCC5)C(=O)[C@H]4CC[C@H]23)cc1 | 7%[10 µM] | . | . | . | . | .
CSCC[C@@H]1NC(=O)C/C=C\[C@@H](C)COC(=O)[C@H](C)COC1=O | 17%[10 µM] | . | . | . | . | .
N#C/C(=C\c1ccc(C(=O)O)cc1)c1nc2sc3c(c2c(=O)[nH]1)CCCC3 | -7%[10 µM] | -9%[9.22 µM] | -21% | 22µM* | 11* | -24%
COc1ccc2c(c1)c(C(=O)N/N=C/c1ccc(Br)cc1)c(C)n2C | -20%[10 µM] | -6%[9.22 µM] | -4% | 7% | . | .
O=S1(=O)Nc2c(ccc3cccnc23)-c2ccccc21 | -19%[0.074 µM] | ? | ? | 11µM* | 3* | 9.5µM*
